Inconclusive results are not listed. Calls of active or inactive are those of the source. Unless noted, calls follow the shape of the dose curve; as a rule, active = well fitted curve in the direction sought with a large enough effect; inconclusive = small, poorly fitted or top-dose-only effect, or another doubt; inactive = no such curve, though single readings can be large; an effect the other way counts as inactive or inconclusive.
Tests used:
[1] = AP1 Signaling Pathway (AID 357; active = well fitted curve in either direction with a large enough effect, not every such curve was filed as active;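 also: ME-180 reporter cells stimulated with EGF at its EC50 level; % is scaled to controls: 0 for no effect and ±100 for the full control effect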); conditions: ME-180 AP-1-bla reporter, EGF-induced, beta-lactamase ratio, 5 h; at 38 µM (top of the series)
How it was run: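 Beta-lactamase reporter under AP-1 response element, ME-180 background. Stimulus: EC50 EGF. Compound exposure 5 h, 37 °C. Detection: CCF4, 2.5 h RT, 460/530 nm. Values: AC50 from titration.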

[2] = target: Cytochrome P450 1A2 (Homo sapiens) (UniProt P05177); test: p450-cyp1a2 (AID 410; calls by dose curve; also: potency is read from the fitted curve at half-maximal effect;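 as to activity change, negative = inhibition: -100% = full effect of reference inhibitor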)
How it was run: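 O-Demethylation of luciferin 6' methyl ether by human CYP1A2 is monitored as luciferase luminescence. Substrate sits at Km (100uM); enzyme is 20nM. Values are scaled to 57 uM furafylline as maximal inhibition.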

[3] = NFAT Signaling Pathway (AID 444; active = well fitted curve in either direction with a large enough effect, not every such curve was filed as active;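 also: carbachol stimulus at about its EC50 of 1 µM final; % is scaled to controls: 0 for no effect and ±100 for the full control effect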); conditions: Jurkat NFAT-bla M1, carbachol, beta-lactamase ratio, 5 h; at 38 µM (top of the series)
How it was run: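 Jurkat cells with NFAT-driven β-lactamase reporter and co-expressed M1 receptor, stimulated with carbachol (final 1 uM, ~EC50), compound titration, 5 h at 37 °C. CCF4 loaded 1 h at RT; 460/530 nm ratio gave %activity and AC50.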

[4] = Stat Signaling Pathway (AID 446; active = well fitted curve in either direction with a large enough effect, not every such curve was filed as active;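 also: ME-180 cervical cancer cells given 40 pM IL-6 alongside compound; SIE-controlled beta-lactamase reporter measured as 460/530 nm FRET emission ratio; % is scaled to controls: 0 for no effect and ±100 for the full control effect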); conditions: ME-180 (cervical carcinoma) SIE beta-lactamase reporter, IL-6 stimulated, 5 h; at 38 µM (top of the series)
How it was run: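 Normalization used AC90 stimulation (300 pM IL-6) and AC90 inhibition (125 nM pan-JAK inhibitor at 40 pM IL-6). The underlying signal is SIE-driven beta-lactamase in ME-180 cells after 5 h IL-6 exposure with compound.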

[5] = target: 3',5'-cyclic-AMP phosphodiesterase 4B (Homo sapiens) (UniProt Q07343); test: qHTS Assay for Inhibitors of PDE-IV (AID 607; active = well fitted activation curve with a large enough effect in the main read-out, with a control signal flat, not every such curve was filed as active; also: % of control where 0% means no effect)
How it was run: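 HEK293 ACTOne cells with CNG channel (1000/well), endogenous PDE4; membrane potential dye, compounds up to 22.9 uM final. Fluorescence Ex 535/Em 590; RO 20-1724 (100 uM final) as reference.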

[6] = qHTS Assay for Identification of Small Molecule Agonists for Thrombopoietin (TPO) Signaling Pathway (AID 917); also: % is scaled to controls: 0 for no effect and ±100 for the full control effect
How it was run: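 Luciferase reporter (Glycoprotein IIb promoter) in IL-3-deprived Ba/F3 cells carrying human TPO receptor; compounds co-added with 26 pM TPO, incubated 24 h, 37 C. Steadylite luminescence measured after 10 min.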

[7] = target: Pyruvate kinase (Leishmania mexicana) (UniProt Q27686); test: qHTS Validation Assay for Inhibitors of Leishmania Mexicana Pyruvate Kinase (AID 945);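 also: 0% = DMSO only neutral control wells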
How it was run: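 Mutant LmPYK (E451W), 0.2 nM, plus 0.5 mM PEP and 0.1 mM ADP in 50 mM imidazole pH 7.2 containing 0.01% Tween 20 and 0.05% BSA. Incubated 1 h at room temperature; luminescence via PKLight, normalized to DMSO.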

[8] = target: Pyruvate kinase PKM (Homo sapiens) (UniProt P14618); test: qHTS Assay for Activators of Human Muscle Pyruvate Kinase (AID 954; active = well fitted curve in the direction sought with a large enough effect, not every such curve was filed as active;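 also: 0% = uninhibited enzyme and -100% = no enzyme or full thiadiazolimine inhibition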)
How it was run: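 Compound pinned into substrate mix (0.5 mM PEP, 0.1 mM ADP), then 0.1 nM PKM2 added; 1 h, RT. Stop/detection luciferase reagent added, luminescence read. Normalized to no-inhibition and no-enzyme or reference-inhibitor controls.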

[9] = target: Alpha-galactosidase A (Homo sapiens) (UniProt P06280); test: Counterscreen for Glucocerebrosidase Inhibitors: qHTS Assay for Human alpha-Galactosidase at pH 4.5 (AID 992); also: 0% is about no effect
How it was run: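 Steps: enzyme (2 nM final), then compound across 0.7 nM to 77 uM, then 80 uM fluorogenic galactopyranoside substrate; incubate 20 min at room temperature; quench at pH 10; measure fluorescence at 365/440 nm.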

[10] = target: alpha-glucosidase (Oryza sativa, rice) (UniProt Q653V4); test: Counterscreen for Glucocerebrosidase Inhibitors: qHTS Assay for Rice alpha-Glucosidase at pH 5.0 (AID 997);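 also: 0% = full activity with enzyme and -100% = basal without enzyme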
How it was run: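 Endpoint fluorogenic assay at pH 5.0: compounds (0.7 nM to 77 uM) titrated against 4 nM rice enzyme and 400 uM 4-MU-alpha-glucoside for 20 min at room temperature; NaOH/glycine stop, read ex 365/em 440 nm, Hill-fitted AC50.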

[11] = qHTS Assay for Lipid Storage Modulators (AID 1519; calls by dose curve); conditions: Drosophila S3 cells, BODIPY lipid droplet/cell ratio, laser cytometry, cells loaded with oleic acid; for activity change, negative = inhibition: at 57.5 µM (top of the series)
How it was run: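 Cells seeded at 5,000 per well were treated with compounds over a concentration series and loaded with oleic acid (400 uM, as added). Lipid droplet fluorescence (488 nm excitation, 500-530 nm channel) was read by laser-scanning cytometry and normalized to 20 uM Triacsin C.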

[12] = target: DNA dC->dU-editing enzyme APOBEC-3G (Homo sapiens) (UniProt Q9HC16); test: qHTS for inhibitors of Vif-A3G interactions: Validation (AID 588379); also: 0% is about no effect
How it was run: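 Yellow fluorescence (Ex 488, Em 500-530) of Vif-coexpressing HeLa A3G-eYFP cells, scanned by Acumen cytometer, reports blocked A3G degradation. Cells plated at 700/well overnight at 37 deg C before compound addition, then a further overnight compound incubation at 37 deg C.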

[13] = tested on: Zika virus NS2B-NS3 protease; test: Primary screen GU AMC qHTS for Zika virus inhibitors (AID 1347154);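 also: 0% = no-inhibitor control and -100% = no-enzyme control; nearly all actives have a fitted effect of over 70% in size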
How it was run: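 Unlinked Zika NS2B hydrophilic domain–NS3 protease complex at 25 nM in 10 mM Tris-HCl pH 8.0, 0.01% Tween 20, with an AMC peptide substrate. Fluorescence change (340/450 nm) over 15 min at room temperature, normalized to controls, fitted to 4-parameter Hill.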

[14] = Primary qHTS for small molecule stabilizers of the endoplasmic reticulum resident proteome: Secreted ER Calcium Modulated Protein (SERCaMP) assay (AID 1508630); also: % is scaled to controls: 0 for no effect and ±100 for the full control effect
How it was run: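 The SH-SY5Y reporter protocol was run at 3 concentrations up to 38.3 uM (primary) or 11 concentrations (follow-up): 16 h compound, 100 nM thapsigargin for 4 h, then extracellular luciferase luminescence.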

[15] = target: Glucocorticoid receptor (Homo sapiens) (UniProt P04150); test: GR-GFP Redistribution (AID 450;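 active = compounds whose dose series gives a full or clear partial fitted curve of increased nuclear translocation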; also: potency is read from the fitted curve at half-maximal effect); conditions: U2OS GR-GFP nuclear translocation, laser cytometry, 2 h
[16] = target: Glucocorticoid receptor (Homo sapiens) (UniProt P04150); test: GR-EFC Redistribution (AID 451; calls by dose curve; also: potency is read from the fitted curve at half-maximal effect); conditions: CHO-K1 GR-EFC translocation, beta-gal luminescence, 2 h
How it was run: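 CHO-K1 cells expressing nuclear EA and GR-ED fragments of b-gal; compounds titrated up to 46 uM final, 2 h at 37 C. GR nuclear translocation read as complemented b-gal luminescence after 1 h RT detection.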

[17] = target: Mitogen-activated protein kinase 10 (Mus musculus) (UniProt Q61831); test: JNK3 AlphaScreen Assay (AID 530; active = well fitted curve in either direction with a large enough effect, not every such curve was filed as active)
How it was run: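 Activity was read by AlphaScreen after JNK3-containing HepG2 lysate (cytokine pre-activated) phosphorylated biotinylated GST-cJun with 10 uM ATP at room temperature. Phospho-Ser73 cJun antibody with Protein-A acceptor beads provided detection.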

[18] = target: Ubiquitin carboxyl-terminal hydrolase 1 (Homo sapiens) (UniProt O94782); test: Inhibitors of USP1/UAF1: Pilot qHTS (AID 504865);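 also: rhodamine fluorescence freed from ubiquitin-rhodamine substrate followed over time; top concentration of the series differs between compounds; % is scaled to controls: 0 for no effect and ±100 for the full control effect; nearly all actives have a fitted effect of over 35% in size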
How it was run: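 Deubiquitinase activity followed as kinetic rhodamine fluorescence release from 150 nM Ub-Rho. 1 nM USP1/UAF1 with compound, after 15 min room-temperature preincubation, in HEPES pH 7.8 buffer containing TCEP, EDTA, BSA and Tween-20.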

[19] = target: Guanine nucleotide-binding protein G(i) subunit alpha-1 (Homo sapiens) (UniProt P63096); test: qHTS Assay for Inhibitors of RGS12 GoLoco Motif Activity (Green Fluorophore) (AID 879);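 also: 0% = labeled peptide with Gαi1 and full inhibition = labeled peptide alone without protein; negative values mean loss of peptide binding seen as reduced polarization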
How it was run: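 A drop in FITC polarization marked displacement of the FITC-tagged RGS12 GoLoco peptide (10 nM) from Gαi1 (50 nM). Compounds were incubated 10 min at room temperature in Tris pH 7.5 buffer containing 150 mM NaCl, 0.1 mM GDP and 0.05% NP40; unlabeled peptide titration served as control.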

[20] = target: Muscarinic acetylcholine receptor M1 (Rattus norvegicus) (UniProt P08482); test: qHTS Assay for Antagonists of Acetylcholine Muscarinic M1 Receptor: Measurement of IP-One Response (AID 944); also: nearly all actives have a fitted effect of over 75% in size
How it was run: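 Antagonist mode with rat M1 receptor transfected into CHO cells. Compound is added first for 10 min, carbachol at its EC80 follows for 30 min, and lysis reagents then allow TR-FRET detection of accumulated IP1.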

[21] = target: Cytochrome P450 3A4 (Homo sapiens) (UniProt P08684); test: qHTS Assay for Activators of Cytochrome P450 3A4 (AID 885); also: nearly all actives have a fitted effect of over 65% in size
How it was run: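 Human CYP3A4 dealkylates Luciferin-PPXE to luciferin, which luciferase detection converts to light. Substrate was at its KM (25uM), buffer 200mM KPO4, reaction 60 min at RT.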

[22] = target: Cytochrome P450 2D6 (Homo sapiens) (UniProt P10635); test: qHTS Assay for Inhibitors and Substrates of Cytochrome P450 2D6 (AID 891); also: nearly all actives have a fitted effect of over 60% in size; also: potency is read from the fitted curve at half-maximal effect
How it was run: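 Luminescent read-out of luciferin formed by 5 nM human CYP2D6 demethylating 30 uM Luciferin-ME EGE (Km level) over 60 min at room temperature after NADPH regeneration addition. Data normalized to full inhibition by 1.43 uM quinidine.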

[23] = target: Cytochrome P450 2C9 (Homo sapiens) (UniProt P11712); test: qHTS Assay for Inhibitors and Substrates of Cytochrome P450 2C9 (AID 883); also: % is scaled to controls: 0 for no effect and ±100 for the full control effect; nearly all actives have a fitted effect of over 60% in size
How it was run: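 Signal: luciferase luminescence reporting luciferin produced by CYP2C9. Conditions: 10nM enzyme, Luciferin-H 100uM at KM, 25mM KPO4, 37C, 60 min NADPH-driven reaction. Reference: 57uM sulphaphenazole as 100% inhibition.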

[24] = target: Cytochrome P450 2C19 (Homo sapiens) (UniProt P33261); test: qHTS Assay for Inhibitors and Substrates of Cytochrome P450 2C19 (AID 899); also: % is scaled to controls: 0 for no effect and ±100 for the full control effect; nearly all actives have a fitted effect of over 60% in size
How it was run: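 Signal comes from luciferase acting on luciferin released by CYP2C19-mediated hydroxylation of Luciferin-H EGE, 10uM (KM). Assay mix: 5nM enzyme, 50mM KPO4; 60 min at 37C with NADPH regeneration. Data normalized against 57uM ketoconazole.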

[25] = Confirmation and Secondary Assay for Modulators of Hemoglobin Beta Chain Splicing at IVS2 654 locus (AID 910);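 also: HeLa cells stably carrying EGFP split by mutant beta-globin IVS2-654 intron; % of control where 0% means no effect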
How it was run: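 HeLa cells stably expressing EGFP interrupted by β-globin IVS2-654 intron, seeded overnight in Opti-MEM/2% FCS, then treated 2 days at 37 °C. Restored splicing read as total peak GFP intensity per well by laser scanning cytometry (488 nm excitation, 500–520 nm emission); 500 nM antisense PNA as control.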

[26] = Confirmation and Secondary Assay for Modulators of Hemoglobin Beta Chain Splicing at IVS2 705 locus (AID 930);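 also: HeLa cells stably expressing the EGFP-705 splicing reporter; GFP fluorescence per well restored by corrected splicing of the IVS2-705 intron in EGFP; % of control where 0% means no effect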
How it was run: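 Stable HeLa line with EGFP disrupted by mutant beta-globin intron 2 (705). Overnight attachment, then 2 days of compound at 37C, 5% CO2. Signal: peak GFP intensity summed over objects 5-250 µm.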

[27] = target: Muscarinic acetylcholine receptor M1 (Rattus norvegicus) (UniProt P08482); test: qHTS Assay for Antagonists of Acetylcholine Muscarinic M1 Receptor: Kinetic Measurement of Intracellular Calcium Response (AID 943);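 also: Fluo-4 calcium signal as peak divided by basal fluorescence over 4 min; nearly all actives have a fitted effect of over 75% in size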
How it was run: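 Antagonism is measured as inhibition of the carbachol-evoked calcium rise in CHO cells transfected with rat M1. Cells are dye-loaded, exposed to compound for 10 min, then stimulated with 100 nM carbachol (EC80).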

[28] = measured here: cell count channel max response
[29] = measured here: lipid channel max response

Glucocorticoid receptor (Homo sapiens), sequence (P04150 whole entry, looked up, the tested form may be a part): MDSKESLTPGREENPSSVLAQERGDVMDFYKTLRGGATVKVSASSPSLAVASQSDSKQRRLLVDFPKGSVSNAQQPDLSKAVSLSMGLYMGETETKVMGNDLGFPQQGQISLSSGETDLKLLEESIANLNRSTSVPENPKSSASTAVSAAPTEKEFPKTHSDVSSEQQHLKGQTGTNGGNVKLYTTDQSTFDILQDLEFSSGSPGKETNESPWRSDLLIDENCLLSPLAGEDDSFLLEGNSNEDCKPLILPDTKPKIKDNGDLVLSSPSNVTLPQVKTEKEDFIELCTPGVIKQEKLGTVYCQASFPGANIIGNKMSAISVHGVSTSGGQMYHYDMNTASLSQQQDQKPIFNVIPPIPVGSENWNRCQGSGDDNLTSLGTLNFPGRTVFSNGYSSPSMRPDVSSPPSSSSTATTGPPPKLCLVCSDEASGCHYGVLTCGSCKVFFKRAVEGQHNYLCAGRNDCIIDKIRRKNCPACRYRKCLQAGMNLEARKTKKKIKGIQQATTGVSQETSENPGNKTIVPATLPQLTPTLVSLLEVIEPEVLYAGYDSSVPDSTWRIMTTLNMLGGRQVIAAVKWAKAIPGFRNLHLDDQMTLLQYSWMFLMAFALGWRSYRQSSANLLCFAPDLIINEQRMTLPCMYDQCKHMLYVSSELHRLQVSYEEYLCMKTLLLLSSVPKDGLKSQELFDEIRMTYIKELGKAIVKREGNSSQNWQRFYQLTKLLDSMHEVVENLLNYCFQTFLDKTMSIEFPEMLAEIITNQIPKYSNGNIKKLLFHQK
DNA dC->dU-editing enzyme APOBEC-3G (Homo sapiens), sequence (Q9HC16 whole entry, looked up): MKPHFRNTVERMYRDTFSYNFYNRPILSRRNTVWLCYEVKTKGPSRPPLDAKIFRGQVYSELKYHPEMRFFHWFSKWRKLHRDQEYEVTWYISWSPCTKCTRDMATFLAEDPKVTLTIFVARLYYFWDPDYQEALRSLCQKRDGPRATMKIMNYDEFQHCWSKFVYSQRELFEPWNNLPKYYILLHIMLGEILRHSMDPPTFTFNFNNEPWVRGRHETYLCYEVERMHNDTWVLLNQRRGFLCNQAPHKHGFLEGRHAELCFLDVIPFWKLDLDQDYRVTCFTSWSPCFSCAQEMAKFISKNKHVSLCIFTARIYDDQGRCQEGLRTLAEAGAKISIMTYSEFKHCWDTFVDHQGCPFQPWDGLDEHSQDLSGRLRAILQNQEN
Pyruvate kinase (Leishmania mexicana), sequence (Q27686 2-499 E452W): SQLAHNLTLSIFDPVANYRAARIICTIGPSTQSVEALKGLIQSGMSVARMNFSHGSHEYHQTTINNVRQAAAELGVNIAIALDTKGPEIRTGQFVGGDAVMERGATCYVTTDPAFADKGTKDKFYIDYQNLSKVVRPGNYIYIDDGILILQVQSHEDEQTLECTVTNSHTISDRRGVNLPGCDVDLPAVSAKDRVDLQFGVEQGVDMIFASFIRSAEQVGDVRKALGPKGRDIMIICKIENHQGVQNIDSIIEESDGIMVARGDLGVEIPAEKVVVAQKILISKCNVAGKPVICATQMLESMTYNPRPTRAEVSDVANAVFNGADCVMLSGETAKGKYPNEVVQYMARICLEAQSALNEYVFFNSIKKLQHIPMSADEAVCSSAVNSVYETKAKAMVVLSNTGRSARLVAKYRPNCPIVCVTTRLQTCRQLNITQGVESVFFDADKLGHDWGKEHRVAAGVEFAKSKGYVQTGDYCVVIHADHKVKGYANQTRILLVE
Muscarinic acetylcholine receptor M1 (Rattus norvegicus), sequence (P08482 whole entry, looked up): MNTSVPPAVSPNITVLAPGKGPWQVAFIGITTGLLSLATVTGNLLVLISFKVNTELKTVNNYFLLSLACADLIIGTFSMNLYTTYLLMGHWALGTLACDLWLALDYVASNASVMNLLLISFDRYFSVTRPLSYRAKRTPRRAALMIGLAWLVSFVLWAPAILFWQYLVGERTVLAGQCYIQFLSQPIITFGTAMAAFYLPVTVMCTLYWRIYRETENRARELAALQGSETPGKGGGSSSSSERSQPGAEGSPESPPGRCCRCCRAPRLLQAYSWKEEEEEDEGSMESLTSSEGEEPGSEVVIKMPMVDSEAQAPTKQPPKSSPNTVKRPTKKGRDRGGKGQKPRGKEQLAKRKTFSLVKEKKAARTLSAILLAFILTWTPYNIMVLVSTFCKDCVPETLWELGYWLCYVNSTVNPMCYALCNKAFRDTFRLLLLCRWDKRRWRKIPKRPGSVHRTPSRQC
Alpha-galactosidase A (Homo sapiens), sequence (P06280 whole entry, looked up): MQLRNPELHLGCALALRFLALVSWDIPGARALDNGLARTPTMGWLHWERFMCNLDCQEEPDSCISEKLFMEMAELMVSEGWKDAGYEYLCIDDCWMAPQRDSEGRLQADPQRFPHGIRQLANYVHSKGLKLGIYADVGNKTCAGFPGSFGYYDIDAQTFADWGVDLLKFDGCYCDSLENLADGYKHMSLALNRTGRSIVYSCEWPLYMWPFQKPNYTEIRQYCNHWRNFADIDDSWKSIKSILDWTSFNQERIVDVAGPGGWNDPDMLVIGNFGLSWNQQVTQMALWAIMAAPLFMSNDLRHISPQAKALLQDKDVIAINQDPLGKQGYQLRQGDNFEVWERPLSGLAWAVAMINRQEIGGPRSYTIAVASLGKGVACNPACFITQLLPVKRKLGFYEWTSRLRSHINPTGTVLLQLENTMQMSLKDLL
Cytochrome P450 1A2 (Homo sapiens), sequence (P05177 whole entry, looked up): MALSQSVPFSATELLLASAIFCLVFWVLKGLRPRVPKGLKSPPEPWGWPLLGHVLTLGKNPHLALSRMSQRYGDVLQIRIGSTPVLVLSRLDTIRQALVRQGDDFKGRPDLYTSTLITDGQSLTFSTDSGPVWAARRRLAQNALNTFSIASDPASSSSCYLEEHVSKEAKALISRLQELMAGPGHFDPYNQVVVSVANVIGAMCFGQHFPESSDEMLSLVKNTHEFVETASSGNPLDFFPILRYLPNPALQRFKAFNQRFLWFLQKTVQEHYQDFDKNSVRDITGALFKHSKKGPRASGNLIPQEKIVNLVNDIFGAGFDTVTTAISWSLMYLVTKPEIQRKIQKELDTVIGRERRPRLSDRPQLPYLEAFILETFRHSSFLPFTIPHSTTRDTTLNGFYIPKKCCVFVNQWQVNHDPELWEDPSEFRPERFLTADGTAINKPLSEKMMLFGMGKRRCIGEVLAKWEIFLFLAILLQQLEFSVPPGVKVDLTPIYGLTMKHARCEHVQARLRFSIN
Ubiquitin carboxyl-terminal hydrolase 1 (Homo sapiens), sequence (O94782 whole entry, looked up): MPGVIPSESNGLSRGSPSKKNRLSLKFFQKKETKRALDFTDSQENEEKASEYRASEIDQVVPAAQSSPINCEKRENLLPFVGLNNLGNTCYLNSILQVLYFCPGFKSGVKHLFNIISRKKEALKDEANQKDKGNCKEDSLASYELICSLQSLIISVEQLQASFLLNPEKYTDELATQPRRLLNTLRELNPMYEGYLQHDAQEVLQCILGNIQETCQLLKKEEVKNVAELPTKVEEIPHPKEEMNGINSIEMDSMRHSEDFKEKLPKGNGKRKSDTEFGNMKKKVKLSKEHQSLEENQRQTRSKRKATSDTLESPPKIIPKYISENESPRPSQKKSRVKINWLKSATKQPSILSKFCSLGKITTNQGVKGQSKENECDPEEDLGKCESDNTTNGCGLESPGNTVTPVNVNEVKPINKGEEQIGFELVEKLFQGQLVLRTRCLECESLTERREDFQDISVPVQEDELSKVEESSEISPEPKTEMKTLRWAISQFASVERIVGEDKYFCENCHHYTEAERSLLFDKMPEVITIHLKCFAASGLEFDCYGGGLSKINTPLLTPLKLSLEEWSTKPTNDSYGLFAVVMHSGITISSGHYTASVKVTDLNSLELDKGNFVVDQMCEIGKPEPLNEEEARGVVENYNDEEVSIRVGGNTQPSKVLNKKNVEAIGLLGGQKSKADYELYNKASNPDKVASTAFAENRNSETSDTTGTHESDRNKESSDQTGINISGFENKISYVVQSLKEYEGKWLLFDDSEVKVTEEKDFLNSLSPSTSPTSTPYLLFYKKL
3',5'-cyclic-AMP phosphodiesterase 4B (Homo sapiens), sequence (Q07343 whole entry, looked up): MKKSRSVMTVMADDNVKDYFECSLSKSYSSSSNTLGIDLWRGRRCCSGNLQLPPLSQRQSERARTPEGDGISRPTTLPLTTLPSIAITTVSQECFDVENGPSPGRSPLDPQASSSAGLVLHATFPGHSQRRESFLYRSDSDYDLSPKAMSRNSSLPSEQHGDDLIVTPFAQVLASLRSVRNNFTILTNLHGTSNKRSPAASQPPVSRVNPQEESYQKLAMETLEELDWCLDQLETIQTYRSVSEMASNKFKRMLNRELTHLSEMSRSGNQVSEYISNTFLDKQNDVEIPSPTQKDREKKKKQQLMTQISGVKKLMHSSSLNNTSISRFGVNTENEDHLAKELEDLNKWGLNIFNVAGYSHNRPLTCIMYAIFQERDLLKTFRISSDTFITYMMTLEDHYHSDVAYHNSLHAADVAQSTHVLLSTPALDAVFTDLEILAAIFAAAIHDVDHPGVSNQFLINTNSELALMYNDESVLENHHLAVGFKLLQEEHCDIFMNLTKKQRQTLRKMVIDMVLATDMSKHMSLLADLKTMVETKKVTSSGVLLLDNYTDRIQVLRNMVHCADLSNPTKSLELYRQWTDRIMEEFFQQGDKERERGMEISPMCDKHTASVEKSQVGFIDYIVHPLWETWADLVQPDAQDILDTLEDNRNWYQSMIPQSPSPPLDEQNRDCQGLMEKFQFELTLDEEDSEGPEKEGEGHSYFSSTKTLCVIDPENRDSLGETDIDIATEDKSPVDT
Guanine nucleotide-binding protein G(i) subunit alpha-1 (Homo sapiens), sequence (P63096 whole entry, looked up): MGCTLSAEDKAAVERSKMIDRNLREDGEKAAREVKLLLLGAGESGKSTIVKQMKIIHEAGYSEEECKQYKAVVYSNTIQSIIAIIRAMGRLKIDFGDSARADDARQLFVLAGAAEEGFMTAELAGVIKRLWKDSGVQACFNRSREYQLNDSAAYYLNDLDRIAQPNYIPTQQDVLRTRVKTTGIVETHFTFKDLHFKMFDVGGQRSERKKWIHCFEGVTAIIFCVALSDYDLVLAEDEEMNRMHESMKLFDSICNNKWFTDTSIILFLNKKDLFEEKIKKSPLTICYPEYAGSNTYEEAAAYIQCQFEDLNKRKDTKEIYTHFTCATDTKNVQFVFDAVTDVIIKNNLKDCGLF

C[C@@H]1C[C@@H]2[C@H]3CCC4=CC(=O)C=C[C@]4(C)[C@]3(F)[C@@H](O)C[C@@]2(C)[C@@]1(O)C(=O)CO
8.23%: max response [11, 28]
inactive: activity change, negative = inhibition [1] -8.71% | Potency [2] | activity change, negative = inhibition [3] 7.2% | activity, negative = inhibition [4] -19.7% | Potency [5] | Potency [6] | Potency [7] | outcome [8] | outcome [9] | outcome [10] | activity change, negative = inhibition [11] -3.85% | Potency [12] | Potency [13] | Potency [14]
2.65%: max response [11, 29]

c1ccc2oc(C3=NCCN3)cc2c1
inactive: Potency [15] > 46 µM | Potency [16] > 46 µM | Potency [17] | activity change, negative = inhibition [11] -5.14% | Potency [18] | Potency [12] | Potency [13] | Potency [14]
-13.1%: max response [11, 28]
-18.7%: max response [11, 29]
active: Potency [2] 5.01 µM

N[C@@H]1CCN(O)C1=O
inactive: activity change, negative = inhibition [1] 18.2% | activity change, negative = inhibition [3] 0.992% | activity, negative = inhibition [4] 21.4% | Potency [15] > 46 µM | Potency [16] > 46 µM | Potency [17] | Potency [5] | outcome [19] | Potency [20] | Potency [7] | outcome [9] | outcome [10] | activity change, negative = inhibition [11] 4.58% | Potency [18] | Potency [12] | Potency [13] | Potency [14]
18.8%: max response [11, 28]
25.6%: max response [11, 29]

COc1cc(N)c(Cl)cc1C(=O)OCCCN1CCCCC1
active: Potency [22] 0.126 µM
21.4%: max response [11, 29]
19.2%: max response [11, 28]
inactive: Potency [2] | Potency [15] > 46 µM | Potency [16] > 46 µM | Potency [17] | Potency [5] | Potency [21] | activity change, negative = inhibition [11] 2.57% | Potency [18] | Potency [12] | Potency [13] | Potency [14]

O=C(O)[C@H]1CCCNC1
-0.0867%: max response [11, 28]
-1.72%: max response [11, 29]
inactive: activity change, negative = inhibition [1] 5.2% | Potency [2] | activity, negative = inhibition [4] -8.68% | Potency [15] > 46 µM | Potency [17] | Potency [5] | outcome [19] | Potency [23] | Potency [22] | Potency [24] | outcome [25] | Potency [6] | outcome [26] | Potency [27] | Potency [20] | Potency [7] | outcome [8] | outcome [9] | outcome [10] | activity change, negative = inhibition [11] -2.39% | Potency [12] | Potency [13] | Potency [14]
